CD40 NFkB inh = inhibitors of CD40-induced NF-kB signaling, primary screen, BL2 cells, luciferase reporter, single point; CD40L-induced, 4 h; inhibition, % at 10 µM; hit rate 0.94% among 83,000; AID 1053188, 2014;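 active = mean inhibition of at least 50% with a set share of replicates also reaching that level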;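 note: 0% = neutral control wells and 100% = IKK inhibitor VII at 50 µM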
Starred values were filed as active, the others as inactive; + = active, no number; [ ] = another dose, or the depositor's remark. This excerpt belongs to a sample that is enriched for hits.

SMILES | CD40 NFkB inh
N#C[C@@H]1N[C@H](CO)[C@@H]1c1ccc(C#CC2CCCC2)cc1 | -10
CCC(=O)NC[C@@H]1[C@@H](c2ccc(C3=CCCCC3)cc2)[C@@H](CO)N1C(=O)C1CC1 | -5
CC(C)NC(=O)N(C)C[C@@H]1Oc2ccc(NS(C)(=O)=O)cc2C(=O)N(C)C[C@@H]1C | 5
CCC(=O)N1[C@@H]2c3ccc(-c4cncnc4)c(=O)n3C[C@H]1[C@H](CO)[C@H]2C(=O)N1CCc2ccccc2C1 | -6[25 µM]
CN(C)C(=O)c1cccc(-c2ccccc2[C@H]2[C@H](C#N)N(C(=O)C3CCCC3)[C@H]2CO)c1 | 0
COCC(=O)N1[C@@H](C#N)[C@@H](c2ccc(C#Cc3ccccc3F)cc2)[C@@H]1CO | -14[25 µM]
CN1C(=O)c2cc(NS(=O)(=O)c3cccc(F)c3)ccc2OC[C@@H]2O[C@@H](CC(=O)N3CCc4ccccc4C3)CC[C@H]21 | -23[25 µM]
O=C(CCS(=O)(=O)c1ccccc1)N(CCCN1CCOCC1)c1nc2ccccc2s1 | 96*
O=C1N[C@@H](c2ccccc2)COCc2cnnn2CC[C@@H]1Cc1ccc(C(F)(F)F)cc1 | 1[25 µM]
COCCNC(=O)C1CCCN(Cc2ccc(C(C)C)cc2)CC1 (stereo unspecified) | 7
O=C1N[C@H](c2ccccc2)COCc2cn(nn2)CC[C@@H](Cc2ccc(C(F)(F)F)cc2)C(=O)N[C@H](c2ccccc2)COCc2cn(nn2)CC[C@H]1Cc1ccc(C(F)(F)F)cc1 | -1
Clc1ccccc1/C=C/c1nc(-c2ccccn2)no1 | 96*
C[C@@H]1CCCCO[C@@H](CN(C)C(=O)Nc2ccc3c(c2)OCO3)[C@H](C)CN([C@H](C)CO)C(=O)c2cc(NS(=O)(=O)c3ccc(F)cc3)ccc2O1 | 21[25 µM]
Cc1cc(C)nc(NC(N)=NC(C)c2ccccc2)n1 (stereo unspecified) | 26
CCC(=O)N1CC2(CCN(Cc3ccc(Cl)cc3)CC2)c2c(n(C)c3cc(OC)ccc23)[C@H]1CO | 5[25 µM]
CN(C)C(=O)c1ccc(-c2ccccc2[C@H]2[C@@H](CO)N(C(=O)C3CCCC3)[C@H]2C#N)cc1 | 0
c1ccc(CCSc2nccn2-c2ccccc2)cc1 | +
COC(=O)[C@H]1[C@H](CO)[C@H]2Cn3c(ccc(-c4ccccc4)c3=O)[C@H]2N1CC1CCCCC1 | 7[25 µM]
Cc1ccc(S(=O)(=O)NCC[C@@H]2CC[C@@H](NC(=O)c3cccnc3)[C@H](CO)O2)cc1 | -4[25 µM]
O=C(O)c1ccc(Nc2nc3c(s2)CCCC3)cc1 | 72*
COCCn1c(C)cc(C(=O)COC(=O)c2ccc(Cl)c(S(N)(=O)=O)c2)c1C | 21*
COc1ccccc1NC(=O)N(C)C[C@@H]1OCc2ccccc2-c2c(n(C)c3ccccc23)C(=O)N([C@H](C)CO)C[C@@H]1C | 9
C[C@H]1CN([C@@H](C)CO)C(=O)c2ccccc2-c2ccccc2CO[C@@H]1CN(C)Cc1ccc(C(F)(F)F)cc1 | 4
COc1ccc2c3c(n(C)c2c1)[C@H](CO)N(C(=O)Nc1ccc(F)cc1)CC31CCN(S(=O)(=O)c2cccc(C)c2)CC1 | 44[25 µM]
CC(=NNC(=S)N1CCC1)c1ccccn1 | 97*
SMILES | CD40 NFkB inh
CCCN1C[C@H](C)[C@@H](OC)CN(C)C(=O)c2cc(NC(=O)Nc3cccc(F)c3)ccc2OC[C@H]1C | -19[25 µM]
CN1c2ccc(-c3ccc(C#N)cc3)cc2[C@H]2[C@H](CCN2C(=O)NC2CCCC2)[C@@H]1CO | 7
CC(=O)N1[C@@H]2CN(S(C)(=O)=O)C[C@H]1C2c1ccccc1 (stereo partly specified) | 3
Oc1cc2c(cc1C(c1ccc(Br)cc1)N1CCCC1)OCO2 (stereo unspecified) | 86*
CC(=O)[C@@]1(O)CC[C@H]2[C@@H]3C[C@H](C)C4=CC(=O)C=C[C@]4(C)[C@@]3(F)[C@@H](O)C[C@@]21C | 23
CN(Cc1ccccc1)C(=O)C(Cc1ccc2ccccc2c1)NC(=O)C1CCCN1C(=O)Nc1ccccc1[N+](=O)[O-] (stereo unspecified) | 15[25 µM]
N#C[C@@H]1[C@@H](c2ccccc2C2=CCCCC2)[C@H](CO)N1S(=O)(=O)c1ccccc1 | 6[25 µM]
CCCNC(=O)N[C@@H]1C=C[C@H](CC(=O)N2CCN(C)CC2)O[C@@H]1CO | -5[25 µM]
O=C(N/N=C/C1CCCCC1)c1ccccn1 | -42
N#CC(C#N)=C(N)/C(C#N)=C/c1cc(O)c(O)c(O)c1 | -18[25 µM]
COCC(=O)N1[C@H](CO)[C@H](c2ccccc2-c2cccc(F)c2)[C@@H]1C#N | -17[25 µM]
C[C@@H]1CN([C@@H](C)CO)C(=O)c2c(c3ccccc3n2C)-c2ccccc2CO[C@@H]1CN(C)Cc1ccc(O)cc1 | -6
O=C(C1CCOCC1)N1CC(=O)N2[C@H](CO)[C@H](c3ccc(C#CCc4ccccc4)cc3)[C@@H]2C1 | -11[25 µM]
CN(C)C(=O)C[C@H]1CC[C@@H]2[C@H](COc3ccc(NC(=O)C4CCC4)cc3C(=O)N2C)O1 | 0
CN(C)C(=O)c1ccc(-c2ccc([C@H]3[C@@H](C#N)N(C(=O)Cc4ccccn4)[C@H]3CO)cc2)cc1 | -1[25 µM]
CO[C@@H]1CN(C)C(=O)c2cc(NC(=O)C3CCCC3)ccc2OC[C@@H](C)N(Cc2nccs2)C[C@H]1C | -5

Source: PubChem
